Compound activity: PubChem BioAssay, National Center for Advancing Translational Sciences (NCATS)
Compounds with a hit are over-represented: about 0.97% of the library has one in this group of screens.
uPA surface inh: cell surface uPA generation inhibition. Potency, µM (doses to about 38.3 µM), inactives show at the top dose activity change, negative = inhibition, actives largely listed as inhibitors. hit rate 0.31% among 330,000. cell surface uPA generation assay, qHTS; active = well fitted inhibition curve with a large enough effect; inconclusive = small, poorly fitted or top-dose-only effect; inactive = no such curve, though single readings can be large or run the other way; tested in mouse RAW 264.7 cells; note: potency is the fitted concentration of half-maximal effect; % is set by controls: 0 for no effect and ±100 for the full control effect; nearly all actives have a fitted effect of over 55% in size
Epigenetic reg: derepresses silenced GFP reporter in murine cells; murine LDR cells, GFP reporter derepression, 30 h; Potency, µM (series often up to 53.9 µM), inactives show at the top dose GFP activation, actives largely listed as activators; hit rate 0.2% among 280,000; AID 1865; note: potency is the fitted concentration of half-maximal effect; % of control where 0% means no effect; nearly all actives have a fitted effect of over 60% in size
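Derepression of a silenced CMV-GFP reporter in murine LDR cells is scored by enumerating GFP-positive cells with a laser-scanning microplate cytometer after 30 hours of treatment at 37 C.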
CCT chaperon mod: cytosolic chaperonin activity modulation. purified chaperonin ATPase assay, HTRF ADP detection, 30 min. hit rate 0.3% among 360,000. AID 651819. activity change, % (concentration not given with the values), hits read low; in the data active = activity change below about -30%; note: % is set by controls: 0 for no effect and ±100 for the full control effect
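TRiC at 40 or 20 nM final (batch-dependent) in 30 mM Tris pH 7.4, 100 mM KCl, 5 mM MgCl2, 1 mM DTT, with compound at single 76 uM and 10 uM ATP, 30 min at 37 deg C. ADP detected by HTRF Transcreener, 665/615 ratio.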
MBNL1 CUG block: MBNL1-poly(CUG) RNA binding inhibition. hit rate 0.036% among 280,000. TR-FRET MBNL1-His/biotin-(CUG)12 binding, 665/545 ratio. Q9NR56. Potency, µM (doses to about 57.5 µM), for inactives: at the top dose activity change, negative = inhibition, most hits filed as inhibitors. AID 2675; active = well fitted inhibition curve with a large enough effect in the signal ratio, with a control signal flat, not every such curve was filed as active; inconclusive = small, poorly fitted or top-dose-only effect, or effect the other way, or a change in a side signal; inactive = no such curve, though single readings can be large or run the other way; the % refers to the signal ratio; note: potency is the fitted concentration of half-maximal effect; % is set by controls: 0 for no effect and ±100 for the full control effect
Target sequence (Q9NR56 whole entry, looked up): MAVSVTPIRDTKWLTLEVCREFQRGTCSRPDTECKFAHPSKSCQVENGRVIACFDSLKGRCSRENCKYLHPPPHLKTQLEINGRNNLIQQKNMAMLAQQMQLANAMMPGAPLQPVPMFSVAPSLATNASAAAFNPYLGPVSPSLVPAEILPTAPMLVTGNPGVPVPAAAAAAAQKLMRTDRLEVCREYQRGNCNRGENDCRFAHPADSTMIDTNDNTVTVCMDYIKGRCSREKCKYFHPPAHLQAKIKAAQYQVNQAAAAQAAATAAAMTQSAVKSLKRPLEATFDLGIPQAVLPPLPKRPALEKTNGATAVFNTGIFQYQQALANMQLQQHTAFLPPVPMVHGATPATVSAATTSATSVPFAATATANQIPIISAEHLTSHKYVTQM
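Compound titration spanned 92 nM–58 uM against the MBNL1-His/biotin-(CUG)12 complex. After 60 min at room temperature with 5 nM streptavidin-XL665 and 0.055 ng/ul terbium anti-His, ratiometric 665/545 nm emission (Ex 340 nm) normalized to controls.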
Mm-Cpn inhibitor: M. maripaludis TRiC chaperonin inhibition; purified Mm-Cpn ATPase, ADP Transcreener TR-FRET; Potency, µM (titrated, usually from 76.9 µM), for inactives: at the top dose activity, negative = inhibition, usual class: inhibitors; hit rate 0.031% among 330,000; AID 504842; note: potency is the fitted concentration of half-maximal effect; % is set by controls: 0 for no effect and ±100 for the full control effect; nearly all actives have a fitted effect of over 80% in size
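Inhibition of chaperonin ATP hydrolysis is measured as reduced ADP production, detected by competitive TR-FRET in which signal falls with ADP. Final enzyme 25 nM and ATP 10 uM, reacted 30 min at 37°C.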
pAkt inh: blocks phosphorylation of Akt; Neuro2A IGF-stimulated pAkt S473 HTRF, 20 min; active compounds read low; activity change, % for hits at 50 µM; hit rate 0.32% among 360,000; in the data active = activity change below about -80%; inconclusive = mostly about -51% to -80%; note: % is set by controls: 0 for no effect and ±100 for the full control effect
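Single-point screen (50 µM final compound) in Neuro2A cells stimulated 20 min with 6 nM IGF at 37 deg C. After lysis, Ser473-phosphorylated Akt read by HTRF (ex 330 nm, em 615/665 nm) as the 665/615 ratio.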
MBNL1-CUG FRET: confirmation of inhibitors of human MBNL1-poly(CUG) RNA binding. AID 493199. hit rate 50% among 140. TR-FRET MBNL1-His / biotin-(CUG)12 binding, 60 min. Potency, µM (doses to about 57.6 µM), for the others: at the top dose activity change, negative = inhibition, usual class: inhibitors. shares compounds with MBNL1 CUG block
MBNL1-CUG Alpha: confirmation of MBNL1-(CUG)12 RNA binding inhibitors, orthogonal format. shares compounds with MBNL1 CUG block. hit rate 30% among 140. AID 493205. AlphaScreen MBNL1-His / biotin-(CUG)12 binding. Potency, µM (titrated, usually from 57.7 µM), for the others: top-dose activity, negative = inhibition, hits mostly inhibitors
Menin-MLL HTRF: hit in HTRF counterscreen for MBNL1-poly(CUG) binding inhibitors. shares compounds with MBNL1 CUG block. His-Menin/biotin-MLL peptide TR-FRET counterscreen. Potency, µM (titrated, usually from 57.6 µM), for inactives: top-dose activity, negative = inhibition, usual class: inhibitors. hit rate 20% among 120. AID 651843
* hit, by the source's call; i = inactive; ? = inconclusive; . = no result given. Unless noted, calls come from the whole dose curve; as a rule, active = well fitted curve in the direction sought with a large enough effect; inconclusive = small, poorly fitted or top-dose-only effect, or another doubt; inactive = no such curve, though single readings can be large; an effect the other way counts as inactive or inconclusive.

SMILES	uPA surface inh	Epigenetic reg	CCT chaperon mod	MBNL1 CUG block	Mm-Cpn inhibitor	pAkt inh	MBNL1-CUG FRET	MBNL1-CUG Alpha	Menin-MLL HTRF
Cc1c(CC(=O)NCC(=O)O)c(=O)oc2cc3c(cc12)CCC(C)(C)O3	-1.1%	.	-1.0	17.6%	-3.2%	i	.	.	.
O=C(Nc1cc(C(=O)Nc2ccc(S(=O)(=O)O)cc2S(=O)(=O)O)cc(C(=O)Nc2ccc(S(=O)(=O)O)cc2S(=O)(=O)O)c1)Nc1cc(C(=O)Nc2ccc(S(=O)(=O)O)cc2S(=O)(=O)O)cc(C(=O)Nc2ccc(S(=O)(=O)O)cc2S(=O)(=O)O)c1	.	-1.2%	.	.	.	.	20µM*	28.2µM*	.
O=C1CCCCN1CC(=O)N1CCCC(Nc2ccc(F)cc2)C1 (stereo not given)	1.7%	.	-0.2	-2.0%	-0.6%	i	.	.	.
CC(C)n1c(SCC(=O)Nc2ccc(F)cc2)nc2c(oc3ccccc32)c1=O	.	1.4%	.	.	.	.	.	.	.
CCOc1ccc(NC(=O)C2CC=CCC2C(=O)O)cc1 (stereo not given)	.	-1.0%	-2.0	-0.6%	1.8%	.	.	.	.
N#C/C(=C\c1ccc(N2CCOCC2)o1)C(=O)Nc1ccc(O)cc1	-10.6%	?	1.1	?	-16.3%	i	.	.	.
CC(=O)c1cccc(S(=O)(=O)N2CCC(C(=O)Nc3cccc(C(=O)NC4CC4)c3)CC2)c1	-10.1%	.	-0.3	.	-0.4%	i	.	.	.
O=C(CCO)c1ccc(O)cc1	0.1%	0.0%	-0.1	25.1µM*	.	i	?	?	-0.3%
COCC(=O)Nc1c(C(=O)Nc2ccccc2OC)oc2ccccc12	.	-3.2%	-18.0	5.4%	-1.4%	i	.	.	.
O=C(/C=C/c1cccs1)Nc1scc(-c2ccccc2)c1C(=O)O	-7.9%	0.3%	-1.7	.	?	i	20.6µM*	13µM*	9.7%
CCOC(=O)C1(CCOc2ccccc2)CCN(Cc2ccc(-n3cccn3)cc2)CC1	-25.6%	2.6%	-1.0	11.2µM*	2.5%	i	6.51µM*	?	-46.3%
CN(CC(=O)Nc1sccc1C#N)C1CCCCC1	-0.3%	-1.2%	-1.1	28.2µM*	-1.6%	i	-22.3%	-0.5%	0.4%
Clc1cccc(-c2cccc3nccn23)c1Cl	.	.	-2.4	.	.	i	.	.	.
N#Cc1c(N2CCCC2)nc(N)c2c(N)nc(N3CCCC3)cc12	-10.3%	-7.9%	0.6	.	-14.5%	i	5.17µM*	0.651µM*	21.8%
CCOC(=O)CCCCC(=O)c1[nH]c(=O)[nH]c1C[n+]1ccccc1	.	-1.8%	.	31.6µM*	-7.0%	.	16.3µM*	3.26µM*	?
C[C@@H]1NC(=O)[C@@H](N)CNC(=O)[C@H](C2CCNC(N)=N2)NC(=O)/C(=C/NC(N)=O)NC(=O)[C@H](CNC(=O)C[C@@H](N)CCCN)NC1=O (stereo not given in full)	.	.	.	.	.	.	.	.	-11.0%
O=S1(=O)CC(N2CCN(c3ccccn3)CC2)CN1C1CCCCC1 (stereo not given)	.	.	-9.3	.	.	i	.	.	.
O.O.O.O.O.O.O.O=S(=O)([O-])[O-].[Co+2]	.	.	.	.	.	.	3.26µM*	2.59µM*	?
CCCc1cc(NCC2CCCO2)n2c(nc3ccccc32)c1C#N (stereo not given)	-5.7%	-0.1%	-0.9	8.2%	-3.0%	i	.	.	.
O=S(=O)(c1ccccc1)c1nc(-c2ccc(Cl)cc2Cl)oc1N1CCCCCC1	.	-0.1%	.	.	.	.	.	.	.
COC(=O)c1cccc(NC(=O)c2ccc[n+]([O-])c2)c1	0.3%	.	0.4	39.8µM*	1.5%	i	-24.1%	?	-0.5%
COc1ccc(NC(=O)C(=O)N2N=C3CCCCC3C2(O)C(F)(F)F)cc1 (stereo not given)	9.8%	0.0%	-1.7	?	6.4%	i	.	.	.
COc1ccccc1NC(=O)CC1Sc2ccc(C(F)(F)F)cc2NC1=O (stereo not given)	.	2.4%	.	.	.	.	.	.	.
Cc1ccc(C)c(N2CCN(C(=O)CS(=O)(=O)c3cccc4nsnc34)CC2)c1	.	-1.6%	.	.	.	.	.	.	.
CC(C)NC(=S)NC(c1ccccc1)(c1ccccc1)c1ccccc1	?	.	-1.0	4.1%	0.5%	i	.	.	.
SMILES	uPA surface inh	Epigenetic reg	CCT chaperon mod	MBNL1 CUG block	Mm-Cpn inhibitor	pAkt inh	MBNL1-CUG FRET	MBNL1-CUG Alpha	Menin-MLL HTRF
O=C(NCCc1ccc(Cl)cc1)C(=O)c1c[nH]c2ccccc12	1.3%	.	-2.9	18.0%	-4.0%	i	.	.	.
CCOC(=O)CCCCC(=O)c1[nH]c(=O)[nH]c1CSc1nc(C)cc(=O)[nH]1	11.3%	0.0%	1.8	1.78µM*	0.0%	i	0.517µM*	0.073µM*	3.66µM*
N#Cc1c(N)nc(SCC(=O)NCCc2ccccc2)c(C#N)c1-c1cccs1	2.5%	2.2%	-22.4	134.3%	-12.8%	-89.4%*	?	-2.7%	-0.3%
O=C(Nc1ccc(C(=O)Nc2ccc(C(=O)Nc3ccc(S(=O)(=O)O)c4cc(S(=O)(=O)O)cc(S(=O)(=O)O)c34)cc2)cc1)Nc1ccc(C(=O)Nc2ccc(C(=O)Nc3ccc(S(=O)(=O)O)c4cc(S(=O)(=O)O)cc(S(=O)(=O)O)c34)cc2)cc1	.	1.1%	.	.	.	.	.	.	.
NCCCC(N)CC(=O)NC1CNC(=O)C(C2CC(O)N=C(N)N2)NC(=O)/C(=C/NC(N)=O)NC(=O)C(CO)NC(=O)C(CO)NC1=O (stereo not given)	.	.	.	.	.	.	?	?	.
CCOC(=O)CCCCC(=O)c1[nH]c(=O)[nH]c1CN1CCOCC1	-7.3%	0.0%	-2.9	2.24µM*	-1.1%	i	4.11µM*	0.919µM*	16.3µM*
Cc1cc(N)c2cc(NC(=O)Nc3ccc4nc(C)cc(N)c4c3)ccc2n1	.	.	.	.	.	.	.	.	20.6µM*
Cc1cc(C)nc(SCc2nnc(SCc3ccc([N+](=O)[O-])cc3)n2Cc2ccco2)n1	-2.2%	-3.0%	-1.7	?	0.3%	i	.	.	.
CCOC(=O)CCCCC(=O)c1[nH]c(=O)[nH]c1CSc1nc(C)cc(C)n1	-3.6%	-5.9%	-1.0	31.6µM*	-0.7%	i	25.9µM*	4.11µM*	-22.3%
